PP5 inh = PP5 phosphatase inhibitors, primary screen, biochemical, fluorescence; Serine/threonine-protein phosphatase 5 (Homo sapiens), P53041; purified PP5c, OMFP substrate fluorescence; inhibition, % at 6.7 µM; 320,000 tested, 0.18% active; AID 1987, 2009;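 active means inhibition above the campaign's mean inhibition across all tested compounds plus 3 SD, cut at about 9.5% in these data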;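 further: 0% = DMSO only and 100% = 100 µM cantharidin control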
EBNA-1 inhibitor = EBNA-1 DNA-binding inhibitors, primary screen, biochemical, fluorescence polarization. inhibition, % at 14.8 µM. 300,000 tested, 0.34% active. AID 1950, 2009; in the data active means inhibition above about 28%
PP1 counter = PP1-alpha phosphatase inhibitors, primary screen, counter-screen for PP5 inhibitor project, biochemical, fluorescence, OMFP substrate, single point; inhibition, % at 6.7 µM; purified PP1alpha; AID 2235, 2010; Serine/threonine-protein phosphatase PP1-alpha catalytic subunit (Homo sapiens), P62136; 320,000 tested, 0.9% active;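 active means inhibition above the mean inhibition of all tested compounds plus 3 SD, computed separately for each screening campaign, cut at about 15% in these data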
Target sequence (P62136 whole entry, looked up): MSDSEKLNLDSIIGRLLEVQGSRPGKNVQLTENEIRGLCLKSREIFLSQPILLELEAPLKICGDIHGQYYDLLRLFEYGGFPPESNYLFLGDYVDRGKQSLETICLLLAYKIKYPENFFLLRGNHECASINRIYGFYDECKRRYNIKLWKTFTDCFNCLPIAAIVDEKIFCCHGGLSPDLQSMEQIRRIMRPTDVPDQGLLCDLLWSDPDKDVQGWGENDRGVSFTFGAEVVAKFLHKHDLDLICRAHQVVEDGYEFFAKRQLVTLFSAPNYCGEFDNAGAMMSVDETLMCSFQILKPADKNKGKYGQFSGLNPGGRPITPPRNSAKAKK
MsrA act = bovine MsrA enzyme activators, primary screen, biochemical, absorbance, HTS; purified bovine MsrA, absorbance read-out; activation, % at 10.6 µM; 360,000 tested, 0.3% active; AID 602163, 2012; in the data active means activation above about 7.5%;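 further: 0% = vehicle and 100% = reference activator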
ZTA DNA inh = counter-screen for EBNA-1 inhibitors: inhibitors of Epstein-Barr virus ZTA | P03206 | ZTA-DNA binding, fluorescence polarization | AID 2234 | inhibition, % at 11 µM | 320,000 tested, 0.15% active; in the data active means inhibition above about 33%
Target sequence (P03206 whole entry, looked up): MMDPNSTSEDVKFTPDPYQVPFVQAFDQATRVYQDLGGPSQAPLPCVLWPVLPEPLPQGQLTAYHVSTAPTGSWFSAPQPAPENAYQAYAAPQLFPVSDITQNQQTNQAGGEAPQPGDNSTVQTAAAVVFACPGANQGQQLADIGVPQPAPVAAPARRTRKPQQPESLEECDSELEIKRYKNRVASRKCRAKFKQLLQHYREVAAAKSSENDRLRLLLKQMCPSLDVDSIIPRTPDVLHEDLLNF
MsrA inh = bovine MsrA enzyme inhibitors, primary screen, biochemical, absorbance, HTS. purified bovine MsrA, absorbance read-out. inhibition, % at 15.5 µM. 360,000 tested, 0.75% active; in the data active means inhibition above about 4.5%;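 further: 0% = vehicle wells with enzyme and 100% = reference inhibitor wells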
PP5 inh confirm = PP5 phosphatase inhibitors, confirmation, biochemical, fluorescence, human; shares compounds with PP5 inh; Purified PP5, fluorogenic phosphatase substrate; inhibition, % at 6.7 µM; 460 tested, 22% active; in the data active means inhibition above about 9.5%
PP1 inh counter = PP1 phosphatase inhibitors, counter-screen for PP5 inhibitor project, biochemical, fluorescence, triplicate. shares compounds with PP5 inh. PP1 enzyme, fluorescent phosphatase substrate. inhibition, % at 6.7 µM. 460 tested, 4% active; in the data active means inhibition above about 16%
The depositor's hits bear a star; / = no result given. Hits are enriched below; roughly 2.3% of the tested compounds scored in any of these assays.

SMILES	PP5 inh	EBNA-1 inhibitor	PP1 counter	MsrA act	ZTA DNA inh	MsrA inh	PP5 inh confirm	PP1 inh counter
CN(C)c1ccc(NC(=O)c2ccc(Cn3cc([N+](=O)[O-])cn3)cc2)cc1	-2.5	-3.7	-1.1	-1.0	-1.4	-0.1	/	/
Cc1ccc(-c2ccc(/C=N\n3cnnc3)o2)c(Br)c1	10.5*	1.3	4.8	-3.8	0.4	1.4	-3.4	-1.7
COC(=O)c1nnn(-c2nonc2N)c1CSc1nnc(N)s1	0.6	-1.9	0.4	-1.9	8.9	0.1	/	/
Cc1ccc(/C=N/NC(=O)c2cccnc2)o1	1.6	-10.8	-2.2	-2.7	-7.0	2.9	/	/
N#CNc1nc(O)cc(=O)[nH]1	2.1	-8.8	0.2	-1.7	-10.2	/	/	/
CC(C)c1cc(C(=O)N/N=C/c2c[nH]c3ccccc23)n[nH]1	9.8*	4.5	-1.5	-7.3	4.3	3.7	-5.6	-3.1
NC(=O)c1ccc(C(F)(F)F)n(Cc2ccc(Cl)cc2)c1=O	9.9*	13.1	5.8	-8.9	-18.5	0.8	1.3	1.9
CC1CC(C)CN(C(C(=O)NC2CCCCC2)c2ccnc3ccccc23)C1 (stereo unspecified)	/	/	/	-0.4	/	0.3	/	/
Cc1cc(NC(=O)CCSc2ccc(Cl)cc2)no1	1.0	4.5	-0.4	-1.8	-8.9	1.5	/	/
O=C(O)c1ccc(N/N=C/c2cc3ccccc3nc2Cl)cc1	1.4	1.9	-1.4	-7.9	3.9	2.0	/	/
COc1ccc(C(=O)NNC(=O)CCc2ccccc2OC)cc1	16.0*	-18.0	-4.0	-1.0	-9.8	-0.3	-3.8	-3.4
CSc1cccc(NC(=S)N(CCC(C)C)C(C)c2ccncc2)c1 (stereo unspecified)	2.7	7.2	-2.0	-9.4	-18.0	-0.4	/	/
O=C(O)c1cccc(Nc2nc(-c3ccccc3)nc3ccccc23)c1	3.6	-1.7	0.1	-0.8	-7.0	2.9	/	/
CCOC(=O)c1c(NC(=O)C2C3CCC(O3)C2C(=O)O)sc(C)c1-c1ccc(F)cc1 (stereo unspecified)	13.0*	-2.9	4.3	-3.2	-10.6	1.5	1.0	3.6
CC(C)C[C@H]1CN=C(Nc2ccccc2)N1CCCCc1ccccc1	45.6*	7.4	4.4	-0.1	-4.2	-0.7	-4.3	-6.9
O=C(Cc1cccc(NC(=O)C2CCN(C(=O)CCc3ccccc3)CC2)c1)Nc1cccc(C(=O)N2CCCCC2)c1	/	/	/	-7.7	/	-0.4	/	/
CC(C)C[C@H](NC(=O)c1nc[nH]c1C(=O)N[C@@H](CC(C)C)C(=O)OC(C)(C)C)C(=O)OC(C)(C)C	10.2*	-2.4	4.0	-2.9	7.2	1.4	5.8	6.8
CCOC(=O)c1c(NC(=O)C2C3CCC(O3)C2C(=O)O)sc2c1CCC(CC)C2 (stereo unspecified)	14.2*	-5.8	8.0	-4.5	8.6	1.5	2.3	4.2
CCOC(=O)CNC(=O)c1cc(C)oc1C	14.2*	-1.2	-2.3	/	-8.5	/	-0.2	-1.3
C=CCOc1nc(N(C)C)nc(N(C)C)n1	2.9	-7.7	-3.9	-3.8	0.3	-0.2	/	/
COc1cc(-c2nnc(SCC(=O)NC3CCS(=O)(=O)C3)o2)cc(OC)c1OC (stereo unspecified)	0.6	-2.8	-1.7	5.1	4.0	0.1	/	/
CCCOC(=O)c1c(-c2ccc(C)cc2C)csc1NC(=O)C1C2CCC(O2)C1C(=O)O (stereo unspecified)	10.8*	5.7	2.9	-2.2	16.1	3.2	-1.4	5.4
O=C1OCCC1Sc1nnc(-c2cccc(Br)c2)o1 (stereo unspecified)	12.2*	5.7	-3.6	-1.8	3.4	-0.1	-3.4	-3.4
COC(=O)Cn1c(=O)oc2ccc(C)cc21	0.5	-3.1	-0.1	-4.2	2.7	1.2	/	/
C[C@H](NC(=O)c1nc[nH]c1C(=O)N[C@@H](Cc1ccccc1)C(=O)OC(C)(C)C)C(=O)OC(C)(C)C	10.8*	2.0	11.1	1.0	-8.2	-0.4	7.1	10.0
SMILES	PP5 inh	EBNA-1 inhibitor	PP1 counter	MsrA act	ZTA DNA inh	MsrA inh	PP5 inh confirm	PP1 inh counter
Cc1cc(NS(=O)(=O)c2ccc(Nc3nc(-c4ccc(C)c(C)c4)cs3)cc2)no1	10.8*	13.7	3.7	-5.0	11.9	0.7	5.4	9.1
CCN(CC(=O)Nc1ccc(NC(C)=O)cc1)CC(=O)Nc1cccc(Cl)c1	9.8*	4.1	-0.2	-8.6	14.0	-0.3	-3.0	-2.0
CCN(CC)c1ccc(C(=O)NC(=S)Nc2cc(S(=O)(=O)N3CCOCC3)ccc2-n2cncn2)cc1	17.6*	8.7	-4.5	0.9	2.6	0.0	-4.4	3.3
COc1ccc(Nc2nc3cc(C)ccc3cc2C#N)c(OC)c1	0.9	-2.9	-1.7	-1.2	-31.8	0.1	/	/
CCCSc1nsc(NC(=O)Nc2ccc(F)cc2F)n1	10.1*	-2.0	6.7	0.9	-5.2	0.5	-1.6	0.8
O=C(CCC(=O)N1CCOCC1)Nc1nnc(C2CCCCC2)s1	11.5*	-10.2	-2.6	0.3	-9.7	-0.7	-5.3	-4.1
Cc1cc(C)c(C)c(S(=O)(=O)N2CCC(C(=O)Nc3ccc(S(=O)(=O)N4CCOCC4)cc3)CC2)c1C	4.8	10.3	2.5	-1.7	11.3	0.1	/	/
COC(=O)CCC(=O)OC1(C)C(=O)C=C2C=C(C3CC3)N(C3CC3)C=C2C1=O (stereo unspecified)	14.7*	5.8	-0.9	-0.3	-1.9	1.3	43.0*	18.4*
O=C(O)CCN1CCc2ccccc2C1c1ccncc1 (stereo unspecified)	-0.2	2.7	-1.5	-9.9	2.1	1.3	/	/
CN(C)C(=O)Cn1c(SCC(=O)NC2CCCCC2)nc2ccccc21	10.0*	0.8	-1.6	-2.8	3.1	1.1	-0.9	-2.0
CNc1cncc(-c2ccoc2)n1	/	/	/	-2.1	/	1.2	/	/
CCc1cccc(NS(=O)(=O)c2c(C)[nH]c(=O)[nH]c2=O)c1	/	/	/	2.2	/	-1.3	/	/
Cc1cc(C(=O)N(C2CCCCC2)C2CCCCC2)no1	9.7*	-0.5	-9.5	-14.4	1.6	1.0	-4.3	-4.5
O=C(COC(=O)c1cccs1)Nc1cccc(S(=O)(=O)NC2=NCCCCC2)c1	1.4	-8.3	-2.7	2.5	1.1	1.5	/	/
Cc1c(N=c2c(=O)c3ccccc3c2=O)c(=O)n(-c2ccccc2)n1C	12.7*	-2.1	2.4	/	-0.1	/	34.6*	12.3
CCOC(=O)CN1CCc2c(C)nc3c(-c4ccc(OC)c(OC)c4)cnn3c21	11.9*	-10.0	3.3	-3.0	3.5	1.1	-0.7	-0.6

Assay outcomes: PubChem BioAssay, The Scripps Research Institute Molecular Screening Center
